Laboratory results reported in publication PMC12864922, “TDP-43 directly inhibits mRNA accumulation in neurites through modulation of mRNA stability”.
Over roughly 9,900 sequences, “r (bound/input frequency ratio)” has its median near 0.7; the highest 2% begin near 6.5. The full list was thinned out, with the highest values kept by preference.

B1: ENSMUSG00000043670.198|Diras1 (ssRNA)
RNA: GGGAGUUCUACAGUCCGACGAUCGCUUCGAUAUCCGCAUGCUAGAGACUGUCCAGGAGACUUGAGUGGCUCCUGGGCCUGUGUCCCACCCAGAUGAGGGUGACUUAGAAUUCUGUGUUUAUGUGCCUGUGUGUGUGGAUGGGUGUGUGUCUGUCUUGGGAUGGGGUGUUCUUGCACCACUUUGUGUUCUUAGUGAGACCACAGUGUAAGUGGCCGUGUGUGUGUGUGGGGGGGGGCACCUAGACAUUGUGGUGUGUCUGUAUGGCUCUGUGUUUUCAGGGGUGGGUGACACAGGCCUGUCUGACUCUUGCGGUCGCACUAGUGUGGAAUUCUCGGGUGUCAAGG
B2: ENSMUSG00000043670.212|Diras1 (ssRNA)
RNA: GGGAGUUCUACAGUCCGACGAUCGCUUCGAUAUCCGCAUGCUAGUGUGUGUGGAUGGGUGUGUGUCUGUCUUGGGAUGGGGUGUUCUUGCACCACUUUGUGUUCUUAGUGAGACCACAGUGUAAGUGGCCGUGUGUGUGUGUGGGGGGGGGCACCUAGACAUUGUGGUGUGUCUGUAUGGCUCUGUGUUUUCAGGGGUGGGUGACACAGGCCUGUCUGAUGAGCACCAGGUCUGUUCCAGGCUGUGGCAAGCUGGCUCCUGGCUCAGAAGUGACAAAGCUGCAGUACAGAGGCCUCAGUGUGACUCUUGCGGUCGCACUAGUGUGGAAUUCUCGGGUGUCAAGG
B3: ENSMUSG00000043670.203|Diras1 (ssRNA)
RNA: GGGAGUUCUACAGUCCGACGAUCGCUUCGAUAUCCGCAUGCUAGGGCCUGUGUCCCACCCAGAUGAGGGUGACUUAGAAUUCUGUGUUUAUGUGCCUGUGUGUGUGGAUGGGUGUGUGUCUGUCUUGGGAUGGGGUGUUCUUGCACCACUUUGUGUUCUUAGUGAGACCACAGUGUAAGUGGCCGUGUGUGUGUGUGGGGGGGGGCACCUAGACAUUGUGGUGUGUCUGUAUGGCUCUGUGUUUUCAGGGGUGGGUGACACAGGCCUGUCUGAUGAGCACCAGGUCUGUUCCAGGCUGUGGCACUCUUGCGGUCGCACUAGUGUGGAAUUCUCGGGUGUCAAGG
B4: ENSMUSG00000043670.215|Diras1 (ssRNA)
RNA: GGGAGUUCUACAGUCCGACGAUCGCUUCGAUAUCCGCAUGCUAGUGUCUGUCUUGGGAUGGGGUGUUCUUGCACCACUUUGUGUUCUUAGUGAGACCACAGUGUAAGUGGCCGUGUGUGUGUGUGGGGGGGGGCACCUAGACAUUGUGGUGUGUCUGUAUGGCUCUGUGUUUUCAGGGGUGGGUGACACAGGCCUGUCUGAUGAGCACCAGGUCUGUUCCAGGCUGUGGCAAGCUGGCUCCUGGCUCAGAAGUGACAAAGCUGCAGUACAGAGGCCUCAGUGUGAGGUCAUCACCUCACAGUGCUCUUGCGGUCGCACUAGUGUGGAAUUCUCGGGUGUCAAGG
B5: ENSMUSG00000043670.211|Diras1 (ssRNA)
RNA: GGGAGUUCUACAGUCCGACGAUCGCUUCGAUAUCCGCAUGCUAGUGCCUGUGUGUGUGGAUGGGUGUGUGUCUGUCUUGGGAUGGGGUGUUCUUGCACCACUUUGUGUUCUUAGUGAGACCACAGUGUAAGUGGCCGUGUGUGUGUGUGGGGGGGGGCACCUAGACAUUGUGGUGUGUCUGUAUGGCUCUGUGUUUUCAGGGGUGGGUGACACAGGCCUGUCUGAUGAGCACCAGGUCUGUUCCAGGCUGUGGCAAGCUGGCUCCUGGCUCAGAAGUGACAAAGCUGCAGUACAGAGGCCUCACUCUUGCGGUCGCACUAGUGUGGAAUUCUCGGGUGUCAAGG
B6: ENSMUSG00000043670.203|Diras1|6:10;40:44;54:63;69:76;109:113;142:154;178:183;186:190;195:199 (ssRNA)
RNA: GGGAGUUCUACAGUCCGACGAUCGCUUCGAUAUCCGCAUGCUAGGGCCACACACCCACCCAGAUGAGGGUGACUUAGAAUUCACACAUUAUGUGCCACACACACACGAUGGCACACACACUGUCUUGGGAUGGGGUGUUCUUGCACCACUUACACAUCUUAGUGAGACCACAGUGUAAGUGGCCCACACACACACACGGGGGGGGCACCUAGACAUUGUGCACACACUCAUACGCUCACACAUUUCAGGGGUGGGUGACACAGGCCUGUCUGAUGAGCACCAGGUCUGUUCCAGGCUGUGGCACUCUUGCGGUCGCACUAGUGUGGAAUUCUCGGGUGUCAAGG
B7: ENSMUSG00000043670.207|Diras1 (ssRNA)
RNA: GGGAGUUCUACAGUCCGACGAUCGCUUCGAUAUCCGCAUGCUAGGUGACUUAGAAUUCUGUGUUUAUGUGCCUGUGUGUGUGGAUGGGUGUGUGUCUGUCUUGGGAUGGGGUGUUCUUGCACCACUUUGUGUUCUUAGUGAGACCACAGUGUAAGUGGCCGUGUGUGUGUGUGGGGGGGGGCACCUAGACAUUGUGGUGUGUCUGUAUGGCUCUGUGUUUUCAGGGGUGGGUGACACAGGCCUGUCUGAUGAGCACCAGGUCUGUUCCAGGCUGUGGCAAGCUGGCUCCUGGCUCAGAAGUGACUCUUGCGGUCGCACUAGUGUGGAAUUCUCGGGUGUCAAGG
B8: ENSMUSG00000043670.209|Diras1 (ssRNA)
RNA: GGGAGUUCUACAGUCCGACGAUCGCUUCGAUAUCCGCAUGCUAUUCUGUGUUUAUGUGCCUGUGUGUGUGGAUGGGUGUGUGUCUGUCUUGGGAUGGGGUGUUCUUGCACCACUUUGUGUUCUUAGUGAGACCACAGUGUAAGUGGCCGUGUGUGUGUGUGGGGGGGGGCACCUAGACAUUGUGGUGUGUCUGUAUGGCUCUGUGUUUUCAGGGGUGGGUGACACAGGCCUGUCUGAUGAGCACCAGGUCUGUUCCAGGCUGUGGCAAGCUGGCUCCUGGCUCAGAAGUGACAAAGCUGCAGUCUCUUGCGGUCGCACUAGUGUGGAAUUCUCGGGUGUCAAGG
B9: ENSMUSG00000043670.210|Diras1 (ssRNA)
RNA: GGGAGUUCUACAGUCCGACGAUCGCUUCGAUAUCCGCAUGCUAGUUUAUGUGCCUGUGUGUGUGGAUGGGUGUGUGUCUGUCUUGGGAUGGGGUGUUCUUGCACCACUUUGUGUUCUUAGUGAGACCACAGUGUAAGUGGCCGUGUGUGUGUGUGGGGGGGGGCACCUAGACAUUGUGGUGUGUCUGUAUGGCUCUGUGUUUUCAGGGGUGGGUGACACAGGCCUGUCUGAUGAGCACCAGGUCUGUUCCAGGCUGUGGCAAGCUGGCUCCUGGCUCAGAAGUGACAAAGCUGCAGUACAGAGCUCUUGCGGUCGCACUAGUGUGGAAUUCUCGGGUGUCAAGG
B10: ENSMUSG00000043670.208|Diras1 (ssRNA)
RNA: GGGAGUUCUACAGUCCGACGAUCGCUUCGAUAUCCGCAUGCUAUUAGAAUUCUGUGUUUAUGUGCCUGUGUGUGUGGAUGGGUGUGUGUCUGUCUUGGGAUGGGGUGUUCUUGCACCACUUUGUGUUCUUAGUGAGACCACAGUGUAAGUGGCCGUGUGUGUGUGUGGGGGGGGGCACCUAGACAUUGUGGUGUGUCUGUAUGGCUCUGUGUUUUCAGGGGUGGGUGACACAGGCCUGUCUGAUGAGCACCAGGUCUGUUCCAGGCUGUGGCAAGCUGGCUCCUGGCUCAGAAGUGACAAAGCCUCUUGCGGUCGCACUAGUGUGGAAUUCUCGGGUGUCAAGG

target: TDP-43 (Homo sapiens, UniProt Q13148 1-414); test: RNA Bind-n-Seq with designed 260-mer pool; 25 mM Tris-HCl, 150 mM KCl, 3 mM MgCl2, BSA (printed 500 mg/mL), 20 units/mL SUPERase IN; pH not stated; 500 nM RNA pool, 1 h, 4 C; TDP-43 5, 50, 500 nM; high values mean tight binding; settings: protein: recombinant; tags: SBP (GST cleaved off with PreScission; pGEX-GST-SBP)
Sequence (Q13148 whole entry): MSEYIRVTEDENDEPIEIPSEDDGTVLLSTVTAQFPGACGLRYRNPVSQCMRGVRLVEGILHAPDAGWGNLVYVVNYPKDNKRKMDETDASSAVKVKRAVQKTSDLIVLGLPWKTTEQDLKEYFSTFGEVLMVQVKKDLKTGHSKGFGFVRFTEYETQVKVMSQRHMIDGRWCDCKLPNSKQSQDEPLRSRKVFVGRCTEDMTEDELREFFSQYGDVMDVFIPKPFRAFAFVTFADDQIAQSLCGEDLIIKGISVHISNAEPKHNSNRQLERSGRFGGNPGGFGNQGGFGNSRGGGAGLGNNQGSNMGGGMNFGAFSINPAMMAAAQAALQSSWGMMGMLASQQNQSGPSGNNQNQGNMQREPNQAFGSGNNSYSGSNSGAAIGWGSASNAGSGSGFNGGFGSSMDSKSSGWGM
Procedure, shortened: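 Streptavidin beads captured recombinant SBP-tagged TDP-43 at 5, 50 or 500 nM, and the beads were incubated for 1 h at 4 °C with 500 nM of an in vitro-transcribed pool of 260-nt 3′ UTR oligos in 25 mM Tris-HCl, 150 mM KCl, 3 mM MgCl2, BSA and SUPERase IN. After washing, bound RNA was eluted with biotin, reverse transcribed, PCR-amplified and sequenced. Binding is reported as R, the mapped-read-normalized abundance of each oligo in the bound sample divided by its abundance in the input. Two independent protein batches served as duplicates.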

Row | Binder | binding signal
1 | B1 | 4.93 R (bound/input frequency ratio)
2 | B2 | 6.14 R (bound/input frequency ratio)
3 | B3 | 7.32 R (bound/input frequency ratio)
4 | B4 | 3.25 R (bound/input frequency ratio)
5 | B5 | 5.36 R (bound/input frequency ratio)
6 | B6 | 1.5 R (bound/input frequency ratio)
7 | B7 | 8.86 R (bound/input frequency ratio)
8 | B8 | 5.23 R (bound/input frequency ratio)
9 | B9 | 5.7 R (bound/input frequency ratio)
10 | B10 | 7.79 R (bound/input frequency ratio)
